These results are taken from PubChem BioAssay (NCI).

SMILES strings stand for the structures. Compounds without any hit were thinned out: in the full panel of roughly 83,000, 20% have a hit.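 For each line, cells grew in 96-well plates with the test compound present at a single concentration for 48 hours.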 A number with no mark means an inactive call. Activity calls are given as the source filed them. How the source made its calls: active means growth percent below 10; inactive means the rest.

Holding throughout (assay): NCI-60 one-dose screen, 48 h (100 = growth as untreated, 0 = no growth, -100 = all killed)
Settings in all cases: 10 µM unless noted

Assay [1] relates to NCI-H23 lung.
Assay [2] concerns NCI-H226 lung.
The test system of assay [3] is NCI-H322M lung.
Assay [4] has as its system HOP-62 NSCLC.
The test system of assay [5] is NCI-H460 lung.
Assay [6] relates to HOP-92 NSCLC.
The test system of assay [7] is NCI-H522 lung.
Assay [8] concerns A549/ATCC NSCLC.
For assay [9], the system named is 786-0 renal.
Assay [10] has as its system COLO 205 colon.
Assay [11] relates to DU-145 prostate.
Assay [12] relates to MALME-3M melanoma.
In assay [13] the test system is MDA-MB-231 breast.
In assay [14] the test system is RXF 393 renal.
Assay [15] relates to SF-268 CNS.
Assay [16] concerns SF-295 CNS.
Assay [17] concerns SF-539 CNS.
The subject of assay [18] is UACC-257 melanoma.
Assay [19] concerns M14 melanoma.
Assay [20] relates to K-562 leukemia.

With `COc1ccc(/C=C\c2cc(OC)c(OC)c(OC)c2)cc1NC(=O)/C=C/c1cc(OC)c(OC)c(OC)c1`, the growth was 25.7% in [1]; 46.8% in assay [2]; 55.1% in assay [3]; 45.5% in [4]; 55.2% in assay [5]; 55.5% in [6]. Also, the growth in [7] is 34.3%; in assay [8], 56.6%; in [9], 39.9%; in assay [10], 42.1%; in assay [11], 95.2%; in assay [12], 58%. Also, the growth is 63.9% in assay [13]; 1.99% (active) in assay [14]; 61.1% in assay [15]; 12.5% in [16]; 44.5% in assay [17]; 70.6% in assay [18]. Moreover, the growth in assay [19] was 31.6%.
For `O=C(Nc1ccc(Br)cc1)c1cc(Br)cc(Br)c1O`, the growth was -14.1% (active) in assay [1]; 10.6% in assay [2]; 13.7% in [3]; -4.33% (active) in [4]; -25.3% (active) in assay [5]; -30.7% (active) in assay [6]. Moreover, the growth was -3.18% (active) in [7]; 6.64% (active) in assay [8]; -12.3% (active) in assay [9]; 102% in assay [10]; 96.9% in assay [20]; -12% (active) in [12]. Moreover, the growth in [13] was -22.4% (active); in [14], -9.8% (active); in assay [15] it was 32.3%; in assay [16] it was -8.2% (active); in assay [17] it was 8.02% (active); in [18], -17.1% (active). Moreover, the growth in [19] is 1.78% (active).
On to `Cc1ccc(C(=O)NCCCOc2ccc(N3C(N)=NC(N)=NC3(C)C)cc2Cl)cc1S(=O)(=O)F`, for which the growth in assay [1] was 84.4%; in [2] it was 91.9%; in assay [3], 92.5%; in assay [4] it was 94.7%; in [5], 46.2%; in assay [6], 69.1%. Besides, the growth was 78.3% in [7]; 77.5% in assay [8]; 91% in [9]; 87.7% in assay [10]; 126% in [11]; 70.4% in [12]. Also, the growth in assay [13] is 98.6%; in [15], 54.3%; in [16] it was 111%; in assay [17] it was 54.1%; in assay [19], 76.7%.
Turning to `COc1cc(/C=N/C2=C(C#N)C(c3ccco3)c3c(c4cc(C)ccc4oc3=O)O2)cc(OC)c1OC` (centres undefined), the growth in assay [1] is 95.1%; in assay [2], 86.3%; in assay [3], 100%; in [4], 87.3%; in [5] it was 103%; in assay [6] it was 59.4%. For the same compound, the growth in assay [7] is 40.3%; in [8], 99.5%; in assay [9], 92.5%; in assay [10], 118%; in [11], 107%; in assay [12], 97.2%. In addition, the growth is 95.6% in assay [13]; 95.2% in assay [15]; 92.2% in assay [16]; 90.8% in assay [17]; 94.2% in assay [18]; 93.4% in [19].
For the compound `NC(=Nc1ccccc1)N[N+](=O)[O-]`, the growth in [1] was 93.7%; in assay [2], 90.1%; in [3] it was 109%; in assay [4], 104%; in [5] it was 105%; in [6] it was 118%. The growth was 115% in assay [7]; 107% in assay [8]; 113% in [9]; 107% in [10]; 111% in [11]; 103% in assay [12]. For the same compound, the growth in assay [13] is 115%; in assay [14], 95.2%; in [15] it was 102%; in [16], 113%; in assay [18] it was 112%.
In the case of `N#CC1(C#N)C(c2ccc(N(CCCl)CCCl)cc2)OC23CCCCC2C1(C#N)C(=N)O3` (centres undefined), the growth in [1] is 61.5%; in assay [2] it was 9.15% (active); in [3], 94.2%; in assay [4], 89.2%; in [5], 30.1%; in assay [6], 88.5%. Moreover, the growth in assay [7] was 80.2%; in assay [8], 97.3%; in [9], 88.6%; in [10], 104%; in assay [11], 56.4%; in assay [12], 96.9%. Also, the growth in assay [13] is 95.3%; in [14], 73.9%; in assay [15] it was 69.6%; in [16], 108%; in assay [17] it was 85%; in assay [18] it was 87.9%. The growth in [19] was 93.9%.
